Experiment [1] in a line: Vero cells viability qHTS for Zika virus inhibitors (AID 1347167). Also: % is scaled to controls: 0 for no effect and ±100 for the full control effect. The settings on record: cytotoxicity counter-screen (Zika); series mostly up to 45.9 µM. The method in brief:
(§1)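 To flag cytotoxic protease inhibitors, viability is measured by ATP-dependent luminescence (CellTiter Glo) after cells attached overnight receive compound for 24 to 48 hours in DMEM with 4% FBS.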

Experiment [2] is described as follows: HepG2 cells viability qHTS for Zika virus inhibitors (AID 1347168). Also: % is scaled to controls: 0 for no effect and ±100 for the full control effect. The settings on record: Zika counter-screen; series mostly up to 45.9 µM. The method in brief:
as §1

Experiment [3] can be described thus: Tertiary RLuc qRT-PCR qHTS assay for Zika virus inhibitors (AID 1347169). Also: nearly all actives have a fitted effect of over 55% in size. Also: potency is read from the fitted curve at half-maximal effect. The settings on record: infected Vero cells, reporter luminescence, 48-72 h; series mostly up to 45.9 µM. The method in brief: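 Vero, 1,000 cells/well, o/n 37 C; cpd pinned in DMSO; ZIKV-RLuc Cambodian, MOI 1-2, 48-72 h 37 C; live-cell RLuc substrate, lum read at 1-1.5 h.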
Experiment [4] has as its target Lysine-specific demethylase 5B (Homo sapiens) (UniProt Q9UGL1). The experiment can be described thus: Optimization screen for KDM5B Histone Demethylases FDH coupled qHTS against the LOPAC library (AID 1347166). Also: 0% is about no effect. The settings on record: KDM5B demethylation, FDH-coupled NADH fluorescence (FDH is formaldehyde dehydrogenase); series mostly up to 57.5 µM. The method in brief:
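KDM5BDeltaAP (200nM final) in 50mM HEPES pH 7.5, 0.01% Tween-20 was preincubated with compound for 10 min at room temperature. A substrate mix of 12.5uM H3K4Me3, 25uM a-ketoglutarate, ascorbate, Fe2+, NAD+ and formaldehyde dehydrogenase was then added. NADH fluorescence (340/450 nm) was read initially and after 30 min.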

A short description of experiment [5]: OV-KATE Cancer Cell Toxicity qHTS against the NCATS CANVASS Library (AID 1347345). Also: % is scaled to controls: 0 for no effect and ±100 for the full control effect. The settings on record: OV-KATE cells viability, CellTiter-Glo luminescence, 72 h; series mostly up to 38.3 µM. The method in brief:
(§2)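 Quantitative HTS format: an 11-concentration series was applied to 1000 cells/well following a 4-hour attachment. Cultures ran 72 hours before ATP luminescence detection by CellTiter-Glo.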

Experiment [6] can be described thus: HPAF-II Cancer Cell Toxicity qHTS against the NCATS CANVASS Library (AID 1347346). Also: % is scaled to controls: 0 for no effect and ±100 for the full control effect; nearly all actives have a fitted effect of over 55% in size. The settings on record: HPAF-II viability, CellTiter-Glo ATP luminescence, 72 h; series mostly up to 38.3 µM. In short, it runs like this:
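First, HPAF-II cells are plated (1000 cells/well) and held 4 h at 37 degrees C. Next, compounds are pin-transferred as an 11-point series. After 72 h, CellTiter-Glo is added and luminescence measured.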

The nature of experiment [7]: UWB1.289 Cancer Cell Toxicity qHTS against the NCATS CANVASS Library (AID 1347347). Also: % is scaled to controls: 0 for no effect and ±100 for the full control effect; nearly all actives have a fitted effect of over 60% in size. The settings on record: UWB1.289 viability, CellTiter-Glo luminescence, 72 h; series mostly up to 38.3 µM. The method in brief:
as §2

Experiment [8] is described as follows: OV-SAHO Cancer Cell Toxicity qHTS against the NCATS CANVASS Library (AID 1347348). Also: % is scaled to controls: 0 for no effect and ±100 for the full control effect; nearly all actives have a fitted effect of over 55% in size. The settings on record: OV-SAHO viability, CellTiter-Glo luminescence, 72 h; series mostly up to 38.3 µM. The method in brief:
as §2

The nature of experiment [9]: Panc-1005 Cancer Cell Toxicity qHTS against the NCATS CANVASS Library (AID 1347349). Also: % is scaled to controls: 0 for no effect and ±100 for the full control effect; nearly all actives have a fitted effect of over 60% in size. The settings on record: Panc-1005 viability, CellTiter-Glo luminescence, 72 h; series mostly up to 38.3 µM. The method in brief:
as §2

Experiment [10] is described as follows: SW1088 Cancer Cell Toxicity qHTS against the NCATS CANVASS Library (AID 1347350). Also: nearly all actives have a fitted effect of over 75% in size. The settings on record: SW1088 viability, CellTiter-Glo luminescence, 72 h; at 38.3 µM (top of the series). The method in brief: as §2
Experiment [11] can be described thus: U-118MG Cancer Cell Toxicity qHTS against the NCATS CANVASS Library (AID 1347351). The settings on record: U-118MG viability, CellTiter-Glo luminescence, 72 h; series mostly up to 38.3 µM. In short, it runs like this:
as §2

Experiment [12] in a line: COV-362 Cancer Cell Toxicity qHTS against the NCATS CANVASS Library (AID 1347352). Also: % is scaled to controls: 0 for no effect and ±100 for the full control effect. The settings on record: COV-362 viability, CellTiter-Glo luminescence, 72 h; series mostly up to 38.3 µM. The method in brief:
(§3)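 First, 1000 cells go into each well and rest for 4 hours. Next, an 11-point dilution range is pinned in. Plates then incubate 72 hours before CellTiter-Glo addition and luminescence reading.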

The nature of experiment [13]: A2780 Cisplatin Sensitive Ovarian Cancer Cell Toxicity qHTS against the NCATS CANVASS Library (AID 1347353). Also: nearly all actives have a fitted effect of over 60% in size. The settings on record: A2780 ovarian cancer viability, ATPLite luminescence, 72 h; series mostly up to 46.1 µM. The method in brief: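 Cells are plated at 750 per well and rest for 4 hours. Compounds are added across eleven concentrations, and incubated 72 hours before ATP is quantified by luminescence.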

Experiment [14] can be described thus: UWB1.289-WTBRCA1 Cancer Cell Toxicity qHTS against the NCATS CANVASS Library (AID 1347354). The settings on record: UWB1.289-WTBRCA1 viability, CellTiter-Glo luminescence, 72 h; series mostly up to 38.3 µM. The method in brief: as §3
Experiment [15] can be described thus: HEK-293 Cancer Cell Toxicity qHTS against the NCATS CANVASS Library (AID 1347355). Also: % is scaled to controls: 0 for no effect and ±100 for the full control effect; nearly all actives have a fitted effect of over 65% in size. The settings on record: HEK-293 viability, CellTiter-Glo luminescence, 72 h; series mostly up to 46.1 µM. In short, it runs like this:
as §3

Experiment [16] is described as follows: HPAF-II 24hr Apoptosis Induction qHTS against the NCATS CANVASS Library (AID 1347356). Also: 0% is about no effect. The settings on record: HPAF-II caspase-3/7 Caspase-Glo luminescence; series mostly up to 46.1 µM. In short, it runs like this:
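Cells seeded at 500 per well, then compounds pin-transferred in an 11-point concentration series. After 24 hours at 37 degrees C, Caspase-Glo 3/7 was added and luminescence measured following 15 min at room temperature.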

The nature of experiment [17]: HEK293 18hr Apoptosis Induction qHTS against the NCATS CANVASS Library (AID 1347357). Also: 0% is about no effect. The settings on record: HEK293 caspase-3/7 Caspase-Glo luminescence; series mostly up to 46.1 µM. The method in brief: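 Cells seeded at 500/well in DMEM + 10% FBS. Compounds pinned, 11 concentrations. 18 h, 37 degrees C/5% CO2. Caspase-Glo 3/7 added, 15 min RT dark, luminescence read.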

The nature of experiment [18]: HPAF-II 12hr Apoptosis Induction qHTS against the NCATS CANVASS Library (AID 1347358). Also: 0% is about no effect. The settings on record: HPAF-II caspase-3/7 Caspase-Glo luminescence; series mostly up to 46.1 µM. The method in brief: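 Cells plated at 500 per well are dosed with compound and incubated 12 hours at 37 degrees C. Caspase-Glo 3/7 reagent is added and, after 15 min at room temperature, luminescence proportional to caspase activity is measured.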

Experiment [19] in a line: HEK293 24hr Apoptosis Induction qHTS against the NCATS CANVASS Library (AID 1347359). Also: 0% is about no effect. The settings on record: HEK293 caspase-3/7 activation, Caspase-Glo luminescence; series mostly up to 46.1 µM. In short, it runs like this:
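HEK293 cells (500/well, DMEM + 10% FBS) were exposed to compounds in an 11-point series for 24 hours at 37 degrees C, then caspase-3/7 activity was read by Caspase-Glo DEVD luciferase luminescence after 15 min.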

Experiment [20] is described as follows: HPAF-II 18hr Apoptosis Induction qHTS against the NCATS CANVASS Library (AID 1347360). Also: 0% is about no effect. The settings on record: HPAF-II caspase-3/7 luminescence; series mostly up to 46.1 µM. In short, it runs like this: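 Seed HPAF-II cells at 500/well in DMEM + 10% FBS, pin-transfer compounds, incubate 18 hours at 37 degrees C/5% CO2, add Caspase-Glo 3/7 reagent, wait 15 min, read luminescence.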

Inconclusive results are not listed. Unmarked numbers belong to inactive results. Calls of active or inactive are those of the source. Calls follow the shape of the dose curve; as a rule, active = well fitted curve in the direction sought with a large enough effect; inconclusive = small, poorly fitted or top-dose-only effect, or another doubt; inactive = no such curve, though single readings can be large; an effect the other way counts as inactive or inconclusive.

We go through 22 compounds from PubChem BioAssay (NCATS).

Sequence of Lysine-specific demethylase 5B (Homo sapiens) (Q9UGL1 whole entry, looked up): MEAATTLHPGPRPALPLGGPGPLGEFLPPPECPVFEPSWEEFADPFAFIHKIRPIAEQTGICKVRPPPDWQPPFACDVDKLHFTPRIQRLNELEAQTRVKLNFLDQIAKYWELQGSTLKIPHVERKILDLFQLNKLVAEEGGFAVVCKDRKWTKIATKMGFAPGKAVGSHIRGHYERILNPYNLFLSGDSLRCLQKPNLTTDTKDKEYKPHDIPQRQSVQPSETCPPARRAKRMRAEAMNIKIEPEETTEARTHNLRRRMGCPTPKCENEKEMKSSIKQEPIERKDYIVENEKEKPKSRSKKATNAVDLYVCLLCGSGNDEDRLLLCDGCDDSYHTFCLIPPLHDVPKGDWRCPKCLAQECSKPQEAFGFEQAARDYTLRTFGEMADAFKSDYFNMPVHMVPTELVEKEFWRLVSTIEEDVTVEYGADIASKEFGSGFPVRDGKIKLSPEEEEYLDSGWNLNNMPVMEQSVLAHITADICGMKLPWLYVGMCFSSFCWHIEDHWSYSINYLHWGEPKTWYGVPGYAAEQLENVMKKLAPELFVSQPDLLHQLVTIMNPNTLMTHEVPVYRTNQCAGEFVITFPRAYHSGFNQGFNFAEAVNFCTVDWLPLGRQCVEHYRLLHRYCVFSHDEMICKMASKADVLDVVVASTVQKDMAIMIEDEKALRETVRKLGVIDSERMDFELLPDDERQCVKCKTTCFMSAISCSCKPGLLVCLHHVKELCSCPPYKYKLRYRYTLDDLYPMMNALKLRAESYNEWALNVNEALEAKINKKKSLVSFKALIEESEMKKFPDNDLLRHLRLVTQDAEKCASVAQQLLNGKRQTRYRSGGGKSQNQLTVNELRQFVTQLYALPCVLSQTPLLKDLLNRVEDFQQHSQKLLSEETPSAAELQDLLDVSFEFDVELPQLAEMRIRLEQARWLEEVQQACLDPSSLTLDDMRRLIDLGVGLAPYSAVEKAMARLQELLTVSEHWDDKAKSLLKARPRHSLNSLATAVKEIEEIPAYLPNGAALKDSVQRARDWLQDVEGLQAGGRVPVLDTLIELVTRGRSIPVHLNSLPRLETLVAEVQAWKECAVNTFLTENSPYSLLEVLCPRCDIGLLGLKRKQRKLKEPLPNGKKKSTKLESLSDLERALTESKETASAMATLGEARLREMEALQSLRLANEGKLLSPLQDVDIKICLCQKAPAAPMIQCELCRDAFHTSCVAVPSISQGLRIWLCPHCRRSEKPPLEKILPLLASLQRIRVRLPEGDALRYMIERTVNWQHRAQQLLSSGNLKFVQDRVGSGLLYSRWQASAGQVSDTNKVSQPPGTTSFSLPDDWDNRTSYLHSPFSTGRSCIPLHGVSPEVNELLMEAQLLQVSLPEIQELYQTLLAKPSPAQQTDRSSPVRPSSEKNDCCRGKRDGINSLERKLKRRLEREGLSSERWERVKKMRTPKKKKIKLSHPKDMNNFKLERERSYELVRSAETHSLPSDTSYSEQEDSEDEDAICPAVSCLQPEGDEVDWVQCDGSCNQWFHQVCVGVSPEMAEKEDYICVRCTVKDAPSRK

For `CC(=O)Nc1ccc([C@H](C)C(=O)Nc2ncc(C(C)C)s2)cc1`, the Potency entry in [1] was “inactive”. In [2], the compound was called inactive. The Potency in experiment [3] is 1.04 µM (active).

As for `COC(=O)[C@@H]1[C@H]2C[C@H]3c4[nH]c5ccccc5c4CCN3C[C@@H]2CC[C@@H]1O`, the compound was classed as inactive in experiment [4], in [5], in [6], in [7], in experiment [8] and in experiment [9]. Besides, the compound was called inactive in experiment [10], in experiment [11], in experiment [12], in experiment [13], in [14] and in experiment [15]. Also, the outcome in experiment [16], in experiment [17], in [18], in experiment [19] and in experiment [20] was inactive.

Regarding `O=c1c(O)c(-c2ccc(O)cc2)oc2cc(O)cc(O)c12`, the activity change, negative = inhibition in experiment [3] was 13.5% [at 0.997 µM].

As for `O=C(O)c1c(Cl)c(Cl)c(Cl)c(Cl)c1-c1c2cc(I)c(=O)c(I)c-2oc2c(I)c(O)c(I)cc12`, the Potency result in [3] is “inactive”.

On to `CS(=O)c1ccc(-c2nc(-c3ccc(F)cc3)c(-c3ccncc3)[nH]2)cc1` (stereo not given), for which the Potency result in experiment [1] is “inactive”. Further, in experiment [2], the call was inactive.

Take `CC1CCC(C(=O)N(c2cc(C#CC(C)(C)C)sc2C(=O)O)C2CCC(O)CC2)CC1` (stereo not given): the Potency entry in experiment [1] was “inactive”. For the same compound, in experiment [2], the result was inactive.

For `CC(C)NCC(O)COc1cccc2[nH]ccc12` (stereo not given), the call in experiment [4] was inactive.

As to `CCN1CCC[C@H]1CNC(=O)c1cc(S(N)(=O)=O)ccc1OC`, the compound was classed as inactive in [4].

Turning to `COc1ccc2cc(-c3nc(-c4ccc(S(C)=O)cc4)[nH]c3-c3ccncc3)ccc2c1` (stereo not given), the Potency result in experiment [1] is “inactive”.

As to `O=c1cc(-c2ccc(O)cc2)oc2cc(O)cc(O)c12`, the compound was called inactive in experiment [4].

For the compound `O=C(NCCN1CCOCC1)c1ccc(Cl)cc1`, the result in experiment [4] was inactive.

As to `C[C@H](NC(=O)C(=O)Nc1ccccc1C(C)(C)C)C(=O)N[C@@H](CC(=O)O)C(=O)COc1c(F)c(F)cc(F)c1F`, the Potency result in experiment [1] and in experiment [3] was “inactive” each time. For the same compound, the compound was called inactive in experiment [2].

Take `NC(=O)c1cccc2[nH]c(-c3ccc([C@H]4CCCN4)cc3F)nc12`: the Potency entry in experiment [1] and in [3] was “inactive” throughout. Further, the call in [2] was inactive.

For `NC(=O)c1ccc2nc(-c3ccc(Oc4ccc(Cl)cc4)cc3)[nH]c2c1`, the Potency result in experiment [1] is “inactive”. For the same compound, in experiment [2], the compound was called inactive.

Regarding `O=C(O)C(O)Cc1ccc(O)c(O)c1` (stereo not given), the result in experiment [5], in experiment [6], in experiment [7], in experiment [8], in [10] and in experiment [11] was inactive. For the same compound, the result in experiment [12], in experiment [13], in [14], in experiment [16], in [17] and in experiment [18] was inactive. For the same compound, the result in experiment [19] and in experiment [20] was inactive.

For the compound `CCn1cc(C(=O)O)c(=O)c2ccc(C)nc21`, the outcome in [4] was inactive.

For the compound `Cc1ccn(-c2ccc(-c3ncco3)cc2)c(=O)c1-c1ccc2nc(N)ncc2c1`, in experiment [1], the Potency entry is “inactive”. Moreover, the compound was classed as inactive in experiment [2].

On to `CC(C)OC(=O)C(C)(C)Oc1ccc(C(=O)c2ccc(Cl)cc2)cc1`, for which, in [4], the compound was called inactive.

For the compound `CN(C)c1cc(NC(=O)CNC(C)(C)C)c(O)c2c1C[C@@H]1C[C@H]3[C@H](N(C)C)C(=O)C(C(N)=O)=C(O)[C@@]3(O)C(=O)C1=C2O`, the Potency entry in experiment [1] and in [3] was “inactive” in each case. In addition, the compound was called inactive in experiment [2].

Regarding `CC1(C)CCC(CN2CCN(c3ccc(C(=O)NS(=O)(=O)c4ccc(NCC5CCOCC5)c([N+](=O)[O-])c4)c(Oc4cnc5[nH]ccc5c4)c3)CC2)=C(c2ccc(Cl)cc2)C1`, the outcome in experiment [2] was inactive. The Potency in experiment [3] was 5.72 µM (active).

As for `O=c1cc(-c2ccccc2)oc2cc(O)c(O)c(O)c12`, the Potency entry in experiment [1] and in experiment [3] was “inactive” throughout. Also, the compound was classed as inactive in experiment [2], in [5], in [6], in experiment [8], in [9] and in [11]. In addition, the result in experiment [12], in [13], in experiment [14], in experiment [15], in [16] and in [17] was inactive. Besides, the compound was classed as inactive in [18], in [19] and in experiment [20].

Turning to `Cc1cc(OCCCc2c(C(=O)O)n(Cc3cccnc3)c3c(-c4c(COc5ccc(N6CCN([S+](C)(=O)[O-])CC6)cc5)nn(C)c4C)cccc23)cc(C)c1Cl`, the compound was called inactive in experiment [2].
